Results taken from PubChem BioAssay (NCATS).
Results filed as inconclusive are left out. A call without a number means that no potency is given here. Calls of active or inactive are those of the source. Calls come from the whole dose curve; as a rule, active = well fitted curve in the direction sought with a large enough effect; inconclusive = small, poorly fitted or top-dose-only effect, or another doubt; inactive = no such curve, though single readings can be large; an effect the other way counts as inactive or inconclusive.

How the values were obtained:
[1] = qHTS of pediatric cancer cell lines to identify multiple opportunities for drug repurposing: Primary screen for Saos-2 cells (AID 1347097); note: nearly all actives have a fitted effect of over 40% in size
Outline: (§1)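 500-1,000 cells/well; 5 h pre-incubation 37 °C/5% CO2; compound pinned; 48 h; CellTiter-Glo, 15 min RT; luminescence. MIPE 11-pt from 0.78 nM, NPC 8-pt from 0.59 nM final. Bortezomib 2.3 µM final as positive control.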

[2] = qHTS of pediatric cancer cell lines to identify multiple opportunities for drug repurposing: Primary screen for SK-N-SH cells (AID 1347098); note: nearly all actives have a fitted effect of over 65% in size; note: potency is the fitted concentration of half-maximal effect
Outline: (§2)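 Cells (500-1,000/well) rested 5 h, then received compounds for 48 h; metabolically active cells were measured by CellTiter-Glo luminescence. Final concentrations spanned up to 46 µM (MIPE, 11-point) or 0.59 nM-46 µM (NPC, 8-point) in primary screens, 11-point in follow-ups.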

[3] = qHTS of pediatric cancer cell lines to identify multiple opportunities for drug repurposing: Primary screen for NB1643 cells (AID 1347099); note: nearly all actives have a fitted effect of over 50% in size
Outline: as §1

[4] = qHTS of pediatric cancer cell lines to identify multiple opportunities for drug repurposing: Primary screen for LAN-5 cells (AID 1347100); note: potency is the fitted concentration of half-maximal effect
Outline: (§3)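 Viability after 48 h compound treatment at 37C, 500-1,000 cells/well, read as ATP luminescence with CellTiter-Glo. Primary screens used 11-point (MIPE, 0.78 nM-46 µM) or 8-point (NPC, 0.59 nM-46 µM) final concentrations; follow-up screens used 11-point dilutions.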

[5] = qHTS of pediatric cancer cell lines to identify multiple opportunities for drug repurposing: Primary screen for BT-12 cells (AID 1347101); note: nearly all actives have a fitted effect of over 25% in size
Outline: as §2

[6] = qHTS of pediatric cancer cell lines to identify multiple opportunities for drug repurposing: Primary screen for Rh18 cells (AID 1347102); note: nearly all actives have a fitted effect of over 65% in size
Outline: as §3

[7] = qHTS of pediatric cancer cell lines to identify multiple opportunities for drug repurposing: Primary screen for OHS-50 cells (AID 1347103); note: nearly all actives have a fitted effect of over 40% in size; note: potency is the fitted concentration of half-maximal effect
Outline: as §2

[8] = qHTS of pediatric cancer cell lines to identify multiple opportunities for drug repurposing: Primary screen for RD cells (AID 1347104); note: nearly all actives have a fitted effect of over 55% in size
Outline: as §1

[9] = qHTS of pediatric cancer cell lines to identify multiple opportunities for drug repurposing: Primary screen for MG 63 (6-TG R) cells (AID 1347105); note: nearly all actives have a fitted effect of over 50% in size
Outline: as §1

[10] = qHTS of pediatric cancer cell lines to identify multiple opportunities for drug repurposing: Primary screen for control Hh wild type fibroblast cells (AID 1347106);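 note: series mostly up to about 46 µM; a drop in luminescence marks cytotoxicity and a rise apparent proliferation; nearly all actives have a fitted effect of over 55% in size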
Outline: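 Cells (500-1,000/well) in growth media were settled 5 h at 37 degrees C, then given compounds for 48 h. Viability was read as CellTiter-Glo luminescence. Primary runs used MIPE at 11 points (0.78 nM-46 µM) and NPC at 8 points (0.59 nM-46 µM); follow-ups used 11 points.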

[11] = qHTS of pediatric cancer cell lines to identify multiple opportunities for drug repurposing: Primary screen for Rh30 cells (AID 1347107); note: series mostly up to about 46 µM; nearly all actives have a fitted effect of over 75% in size
Outline: as §3

[12] = qHTS of pediatric cancer cell lines to identify multiple opportunities for drug repurposing: Confirmatory screen for NB1643 cells (AID 1347109); note: nearly all actives have a fitted effect of over 45% in size
Outline: as §3

[13] = qHTS of pediatric cancer cell lines to identify multiple opportunities for drug repurposing: Confirmatory screen for A673 cells (AID 1347110);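 note: cells exposed to compound for 48 h before the viability read; nearly all actives have a fitted effect of over 65% in size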
Outline: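 A673 cells seeded at 500-1,000 cells/well, rested 5 h, then dosed; primary MIPE 11-point (0.78 nM to 46 µM), NPC (0.59 nM to 46 µM); confirmatory 11-point. CellTiter-Glo luminescence after 48 h.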

[14] = qHTS of pediatric cancer cell lines to identify multiple opportunities for drug repurposing: Confirmatory screen for BT-12 cells (AID 1347112); note: nearly all actives have a fitted effect of over 55% in size
Outline: as §3

[15] = qHTS of pediatric cancer cell lines to identify multiple opportunities for drug repurposing: Confirmatory screen for LAN-5 cells (AID 1347113); note: nearly all actives have a fitted effect of over 65% in size
Outline: as §3

[16] = qHTS of pediatric cancer cell lines to identify multiple opportunities for drug repurposing: Confirmatory screen for NB-EBc1 cells (AID 1347115);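 note: cells exposed to compound for 48 h before the viability read; nearly all actives have a fitted effect of over 45% in size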
Outline: as §3

[17] = qHTS of pediatric cancer cell lines to identify multiple opportunities for drug repurposing: Confirmatory screen for SJ-GBM2 cells (AID 1347116); note: nearly all actives have a fitted effect of over 60% in size
Outline: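 Viability measured as metabolically active cells via CellTiter-Glo luminescence following 48 hours of compound exposure, 11-point dilutions in confirmatory testing. 500-1,000 cells/well plated 5 hours before dosing; controls were DMSO and 2.3 µM bortezomib.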

[18] = qHTS of pediatric cancer cell lines to identify multiple opportunities for drug repurposing: Confirmatory screen for BT-37 cells (AID 1347117); note: nearly all actives have a fitted effect of over 55% in size
Outline: as §3

[19] = qHTS of pediatric cancer cell lines to identify multiple opportunities for drug repurposing: Primary screen for Rh41 cells (AID 1347108);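 note: series mostly up to about 46 µM; luminescence drop marks cytotoxic hits; nearly all actives have a fitted effect of over 70% in size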
Outline: as §1

Structure (SMILES)	Potency [1]	Potency [2]	Potency [3]	Potency [4]	Potency [5]	Potency [6]	Potency [7]	Potency [8]	Potency [9]	Potency [10]	Potency [11]	Potency [12]	Potency [13]	Potency [14]	Potency [15]	Potency [16]	Potency [17]	Potency [18]	Potency [19]
CN(C)CCN(Cc1ccsc1)c1ccccn1	inactive	inactive	inactive	0.001 µM (active)	inactive	inactive	inactive	inactive	inactive	inactive	inactive	inactive	inactive	inactive	inactive	inactive	inactive	inactive	–
CC(C)(C)c1ccc(C(=O)CCCCl)cc1	inactive	inactive	inactive	inactive	inactive	inactive	inactive	inactive	inactive	inactive	–	–	–	–	–	–	–	–	inactive
O=C(c1ccccc1)c1ccccc1	inactive	inactive	inactive	inactive	inactive	inactive	inactive	inactive	inactive	–	inactive	–	–	–	–	–	–	–	inactive
C[N+]1(C)CCC(OC(=O)C(O)(c2ccccc2)C2CCCC2)C1 (stereo not drawn)	inactive	inactive	inactive	inactive	inactive	inactive	–	inactive	inactive	inactive	inactive	–	–	–	–	–	–	–	–
CN1CC(=O)N2[C@H](c3ccc4c(c3)OCO4)c3[nH]c4ccccc4c3C[C@@H]2C1=O	inactive	inactive	inactive	inactive	inactive	inactive	inactive	inactive	–	inactive	inactive	–	–	–	–	–	–	–	inactive
CN(C)CCOC(c1ccccc1)c1ccc(Br)cc1 (stereo not drawn)	inactive	15.4 µM (active)	inactive	inactive	inactive	inactive	21.9 µM (active)	–	inactive	inactive	inactive	–	–	–	–	–	–	–	inactive
CN(CC1(C)CCCO1)S(=O)(=O)c1ccc(Cl)c(S(N)(=O)=O)c1 (stereo not drawn)	inactive	inactive	inactive	inactive	inactive	inactive	–	inactive	inactive	inactive	inactive	–	–	–	–	–	–	–	inactive
